From PubChem BioAssay (Tox21)
Inconclusive results are not listed. Unmarked numbers belong to inactive results. The source made the active and inactive calls. The call rests on the fitted dose curve; in most records, active means well fitted cell-killing curve with a large enough effect in the repeat runs; inconclusive means weak or mixed curves, or effect the other way; inactive means flat fitted curve, though single readings scatter.

Assay: qHTS assay to identify small molecule agonists of the TGF-beta/Smad signaling pathway - cell viability counter screen (AID 1346829); further: top concentration of the series differs between compounds; nearly all actives have a fitted effect of over 45% in size
Settings: SBE-bla HEK293T viability, CellTiter-Glo luminescence, 5 h; series mostly up to 76.8 µM
Text: National Center for Advancing Translational Sciences [NCATS]
NIH Chemical Genomics Center [NCGC]
U.S. Environmental Protection Agency [EPA]
National Institutes of Environmental Health Sciences [NIEHS]
National Toxicology Program [NTP]
U.S. Food and Drug Administration [FDA]
Transforming growth factor beta (TGF-beta) superfamily consists of a large number of structurally related dimeric proteins that act as hormones or local mediators in regulating a wide range of biological functions. This superfamily includes TGF-betas themselves, the bone morphogenetic proteins (BMPs) and the activins. These ligands induce oligomerization of serine/threonine receptor kinases and phosphorylate the cytoplasmic signaling molecules of Smad protein family. CellSensor SBE-bla HEK 293T cell line (Life Technologies, Carlsbad, CA), responsive to TGF-beta was used to screen Tox21 10K compound library for identification of agonists/antagonists of the Smad signaling pathway. This cell line contains a beta-lactamase reporter gene under control of the Smad binding element (SBE) stably integrated into HEK 293T cells. Also cytotoxicity of the compounds was tested in parallel by measuring the cell viability using CellTiter-Glo assay system in the same wells.
Tox21 Assay Protocol Summary:
SBE-bla HEK 293T cells were dispensed at 4,000/well in 6 uL of assay medium into black wall/clear-bottom 1536-well plates using a Multidrop Combi (ThermoFisher Scientific, Waltham, MA) dispenser. After the assay plates were incubated at 37 C and 5% CO2 for an overnight, 23 nL of compounds dissolved in DMSO, positive controls or DMSO only was transferred to the assay plate by a Pintool station (Kalypsys, San Diego, CA). The assay plates were incubated at 37 C and 5% CO2 for 5 hr. One uL of LiveBLAzer B/G FRET substrate (Life Technologies) was added using a Flying Reagent Dispenser (FRD, Aurora Discovery, San Diego, CA) and the plates were incubated at room temperature for 2 hr. Fluorescence intensity (405 nm excitation, 460 nm and 530 nm emissions) was measured using an Envision plate reader (PerkinElmer, Shelton, CT). For cytotoxicity read, 4 uL of CellTiter-Glo reagent (Promega Corporation, Madison, WI) was added to each well of the assay plates using FRD. After 30min incubation at room temperature, the luminescence intensity was measured using ViewLux plate reader (PerkinElmer).
On the % scale 0 is the no-effect control and ±100 the full control effect.

SMILES	outcome	activity change, negative = cytotoxicity
CC(N)C12CC3CC(CC(C3)C1)C2 (stereo not given)	inactive	
CC(=O)c1ccccc1[N+](=O)[O-]	inactive	
CCCCCCC#CC(=O)OC	inactive	
O=C1CCCCCCCCCCCCCCO1	inactive	
CCCCN(CCC(=O)OCC)C(C)=O	inactive	
CC(=O)NC(=O)c1ccccc1O	inactive	
CCCCCCCCCCOc1cc2c(=O)c(C(=O)OCC)c[nH]c2cc1OCC		0.83% [at 6.97 µM]
CN1CCN(c2cc3c(nn2)Oc2ccccc2N3C)CC1		19.9% [at 15.8 µM]
CC/C=C\CCOC(C)OCC (stereo not given)	inactive	
CNCC(O)c1ccc(O)c(O)c1 (stereo not given)	inactive	
C[N+](C)(CCOc1ccccc1)Cc1cccs1	inactive	
NCCCC(N)(C(=O)O)C(F)F (stereo not given)	inactive	
CC1=NS(=O)(=O)c2cc(Cl)ccc2N1	inactive	
CC(C)=CCC/C(C)=C/C#N	inactive	
COc1cc(C)nc(-n2nc(C)cc2OC)n1	inactive	
CCO[Si](OCC)(OCC)c1ccccc1	inactive	
COCCOCC(OC)OC	inactive	
CC(C#N)(CCC(=O)O)N=NC(C)(C#N)CCC(=O)O (stereo not given)	inactive	
CC(C)C1CCC(O)CC1 (stereo not given)	inactive	
CNCCO	inactive	

SMILES	outcome	activity change, negative = cytotoxicity
CCCCCCCCCCCCCCCCCCO	inactive	
CCCCCCCC1CCCC1=O (stereo not given)	inactive	
CC(C(=O)O)c1cccc(Oc2ccccc2)c1 (stereo not given)	inactive	
CC(C)(C)c1ccc(-c2ccc(C(C)(C)C)cc2)cc1	inactive	
O=S(=O)(O)c1cccc2c(S(=O)(=O)O)cccc12	inactive	
[K+]	inactive	
CCC(C)(CN(C)C)OC(=O)c1ccccc1 (stereo not given)	inactive	
C=C(C)C(=O)OCC1CCCO1 (stereo not given)	inactive	
CC(C)(N)C#N	inactive	
Cc1nc(C2CCCCC2)c(-c2ccc(S(N)(=O)=O)c(F)c2)o1	inactive	
CCCc1ncc(C[n+]2ccccc2C)c(N)n1	inactive	
COc1cc(C(=O)OC(COCCC(C)C)CN2CCOCC2)cc(OC)c1OC (stereo not given)	inactive	
NS(=O)(=O)Cc1noc2ccccc12	inactive	
CO[C@@]1(NC(=O)C(C(=O)O)c2ccc(O)cc2)C(=O)N2C(C(=O)O)=C(CSc3nnnn3C)CO[C@@H]21 (stereo not given in full)	inactive	
O=C1c2ccccc2C(=O)c2cc(O)ccc21	inactive	
[O-][n+]1cccc(CO)c1	inactive	
CCCCOC(=O)CCC(C)=O	inactive	
CC1(C)[C@@H]2CC[C@@]1(C)[C@H](O)C2	inactive	
CN1CC(=O)N/C1=N/C(=O)Nc1cccc(Cl)c1	inactive	
CCCCc1nc(Cl)c(CO)n1Cc1ccc(-c2ccccc2-c2nn[nH]n2)cc1	inactive	
